Screening data from PubChem BioAssay.
PI4K2A inh = blocks human PI4K2A kinase activity; Q9BTU6; activity change, negative = inhibition, % at 76.9 µM; purified PI4K2A, ADP-Glo luminescence, 1 h; stronger effect = lower value; 420,000 compounds, 0.13% hits; in the data active means activity change below about -50%; inconclusive means mostly about -30% to -49%
Target sequence (Q9BTU6 whole entry, looked up): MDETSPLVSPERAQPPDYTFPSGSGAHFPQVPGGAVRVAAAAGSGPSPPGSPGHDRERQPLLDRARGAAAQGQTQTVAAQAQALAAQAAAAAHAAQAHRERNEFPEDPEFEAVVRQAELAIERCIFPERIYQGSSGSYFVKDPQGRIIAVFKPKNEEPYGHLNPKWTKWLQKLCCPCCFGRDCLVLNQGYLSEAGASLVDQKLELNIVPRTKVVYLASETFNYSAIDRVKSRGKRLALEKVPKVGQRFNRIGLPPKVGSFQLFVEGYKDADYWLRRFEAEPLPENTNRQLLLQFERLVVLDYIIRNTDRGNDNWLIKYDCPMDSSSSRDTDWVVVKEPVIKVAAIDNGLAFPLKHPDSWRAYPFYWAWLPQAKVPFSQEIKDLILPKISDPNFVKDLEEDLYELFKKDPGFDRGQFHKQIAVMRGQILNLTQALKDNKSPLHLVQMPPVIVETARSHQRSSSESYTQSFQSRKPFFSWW
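In this quantitative HTS, ADP production by PI4K2A was quantified luminescently after 1 h at ambient temperature; 100 microM adenosine served as plate-quality control.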
Nrf2 block = blocks Nrf2 signaling. A549 ARE-Fluc reporter, luciferase luminescence, 18-24 h. AID 504444. 360,000 compounds, 2.1% hits. Potency, µM (doses to about 46 µM), actives largely listed as inhibitors; further: nearly all actives have a fitted effect of over 60% in size
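A549 ARE_Fluc cells, 5000/well, 5% FBS OPTI-MEM; compounds in dose-response, 18-24 h at 37 °C/5% CO2; CellTiter-Fluor viability read (Ex 405/Em 525), then BugLite luciferase luminescence = Nrf2 activity.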
Giardia killer = kills Giardia lamblia | Giardia lamblia trophozoite viability | activity change, % at 7.66 µM, hits read low | 340,000 compounds, 0.15% hits; in the data active means activity change below about -80%; inconclusive means between about -30% and that limit;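 further: parasites exposed to compound for two days anaerobically before the ATP read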
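Giardia lamblia trophozoites (100 cells/well) were incubated with compounds for 48 h at 37 deg C under anaerobic conditions. Viability was read as ATP content by one-step luminescence after 15-30 min at room temperature.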
KB-3-1 tox = kills parental KB-3-1 adenocarcinoma cells. AID 1347075. Potency, µM (doses to about 46.1 µM), actives largely listed as cytotoxic. KB-3-1 viability, CellTiter-Glo ATP luminescence, 72 h. 400,000 compounds, 1.4% hits; further: nearly all actives have a fitted effect of over 60% in size
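Using CellTiter-Glo luminescence, growth of non-resistant KB-3-1 adenocarcinoma cells is assessed 72 h after pin-tool compound addition at 37 °C. Normalized responses across the concentration series yield fitted curves.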
A549 viability = counter-screen for Nrf2 inhibitors: cytotoxicity in A549 cells. A549 ARE-Fluc cells, CellTiter-Fluor viability, 18-24 h. Potency, µM (doses to about 46 µM), hits mostly inhibitors. 390,000 compounds, 0.16% hits
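Cytotoxicity counterscreen: CellTiter-Fluor fluorescence was measured in A549 ARE_Fluc cells after 18-24 h of compound exposure in a concentration series. The subsequent BugLite luminescent read reports ARE-luciferase activity.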
KB-V1 cytotox = KB-V1 MDR subline cytotoxicity. 400,000 compounds, 3.4% hits. KB-V1 MDR cells viability, CellTiter-Glo, 72 h. Potency, µM (top dose mostly 46.1 µM), hits mostly cytotoxic; further: nearly all actives have a fitted effect of over 60% in size
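qHTS viability screen in drug-selected KB-V1 MDR cells: 72 h compound treatment at 37 degrees C, ATP luminescence end point.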
Hits are given with their value; 0 = inactive; ? = inconclusive; - = no result shown. Sampled rows, rich in hits. Any-hit rate of the full collection: about 5.7%. Unless noted, the call rests on the fitted dose curve; in most records, active means well fitted curve in the direction sought with a large enough effect; inconclusive means small, poorly fitted or top-dose-only effect, or another doubt; inactive means no such curve, though single readings can be large; an effect the other way counts as inactive or inconclusive.

SMILES | PI4K2A inh | Nrf2 block | Giardia killer | KB-3-1 tox | A549 viability | KB-V1 cytotox
CCCCOC(=O)c1ccc(NC(=O)c2ccoc2C)cc1 | 0 | 0 | 0 | 0 | 0 | 10µM
O=C1CCc2cc([S+](=O)([O-])NC3CCOCC3)ccc2N1 | - | 0 | - | 0 | 0 | 0
Oc1ccccc1-c1cc(-c2ccccc2Cl)[nH]n1 | 0 | ? | 0 | 0 | 0 | 21µM
C=CCN(CC=C)C(=O)C(=O)c1cc(C)n(-c2ccc([N+](=O)[O-])cc2)c1C | 0 | 0 | 0 | 0 | 0 | 7.3µM
Cc1ccc(C)c(N=Nc2nc3ccccc3n2C)c1 | 0 | ? | 0 | 0 | ? | 15µM
C=CCNC(=S)NNC(=O)c1cccn(Cc2ccc(Cl)cc2Cl)c1=O | 0 | 0 | 0 | 0 | 0 | 23µM
COc1ccc(NC(=O)N2CCN(c3cccc(C(F)(F)F)c3)CC2)cc1OC | 0 | ? | 0 | 0 | 0 | 13µM
COC(=O)[C@]12CCCCC=C1N(Cc1ccc(OC)cc1)C(=O)[C@@H]2CC(=O)NCCCCc1ccccc1 | 0 | - | - | - | - | -
O=C(NCC(c1cccs1)N1CCOCC1)c1cc(-c2ccc(F)cc2)nc2ccccc12 (stereo not given) | 0 | 0 | 0 | 0 | 0 | 20.6µM
Cc1nc2ccc(C(=O)N3CCN(C(=O)OCc4ccccc4)CC3)cc2n1C1CCCC1 | 0 | - | - | - | - | -
Cc1sc2nc(COC(=O)CNC(=O)c3cc(F)ccc3F)[nH]c(=O)c2c1C | 0 | - | - | - | - | -
COc1ccccc1CNC(=O)Cn1c(=O)oc2cc(S(=O)(=O)N3CCC(C)CC3)ccc21 | 0 | ? | - | 18µM | 0 | 0
Cc1ccc(NC(=O)C2CCCN(c3cnccn3)C2)cc1Cl (stereo not given) | 0 | 0 | - | - | 0 | -
O=C(CBr)c1ccc(Oc2ccc(C(=O)C[n+]3cccc(Br)c3)cc2)cc1 | - | - | - | 0 | - | 0
CC(=O)N1c2ccc(S(=O)(=O)NCC3CCC(C(=O)Nc4cccc(F)c4)CC3)cc2CC1C (stereo not given) | 0 | ? | - | - | 0 | -
CN1CCN(CCCNC(=O)Nc2cccc3ccccc23)CC1 | 0 | 0 | 0 | 0 | 0 | 0
Cn1cc(CN2CCCC(C(=O)Nc3cccc(-c4cc5ccccc5[nH]4)c3)C2)cn1 (stereo not given) | 0 | 23µM | 0 | ? | ? | 0
COc1ccc(C(=O)c2c(C(F)(F)F)oc3c2C(=O)c2ccccc2C3=O)cc1 | 0 | - | 0 | ? | 7.3µM | ?
Cc1nnc2c3ccccc3nc(N3CCN(c4ccccc4)CC3)n12 | 0 | 0 | - | 0 | 0 | 0
C=CCn1c(=O)n2ncnc2c2c3c(sc21)CCCC3 | 0 | ? | 0 | 0 | 0 | 15µM
Cc1ccc(-n2ncc(C(=O)NCCCN3CCCCC3)c2C2CCN(C(=O)OC(C)(C)C)CC2)cc1 | 0 | 0 | - | 0 | 0 | 0
O=C(CCCCn1c(=O)c2ccccc2n(Cc2ccc(F)cc2)c1=O)NCc1ccco1 | 0 | - | 0 | 12µM | 0 | 5.8µM
O=C(c1ccccc1)C(c1ccccc1)[n+]1csc2ccccc21 (stereo not given) | - | - | - | 0 | - | 0
O=C(NC1CC1)c1nc2c(nnn2Cc2ccccc2Cl)c(=O)[nH]1 | 0 | 0 | 0 | 0 | 0 | 0
O=C(NC1CC1)C1CCCN1S(=O)(=O)c1ccc2ccccc2c1 (stereo not given) | 0 | 0 | 0 | 16µM | 0 | ?
SMILES | PI4K2A inh | Nrf2 block | Giardia killer | KB-3-1 tox | A549 viability | KB-V1 cytotox
O=C(c1ccc2c(c1)OCO2)N1CCN(c2ccc(C(F)(F)F)cn2)CC1 | 0 | 12µM | 0 | 0 | 0 | 0
COc1ccc(C2(c3ccc(OC(C)=O)cc3OC(C)=O)CC(c3ccccc3)NC(=S)N2)cc1 (stereo not given) | 0 | 20.6µM | 0 | 0 | ? | 0
Cc1cccc(OC[C@@H](O)CN2CCC(C(O)(c3ccccc3)c3ccccc3)CC2)c1 | 0 | - | - | - | - | -
COc1ccc(CNC(=O)O[C@H]2CC[C@@]34CCCN3C(=O)CCC[C@H]4[C@H]2C)cc1 | 0 | - | - | - | - | -
COc1ccc(-c2cc(C(=O)O)[nH]n2)cc1OC | -73 | 0 | 0 | 23µM | 0 | 0
CC(=O)C1=C(C)NC(SCC(=O)c2ccc(Cl)cc2Cl)=C(C#N)C1c1ccco1 (stereo not given) | 0 | ? | 0 | 0 | 0 | 0
